This is an account of results in PubChem BioAssay (NCATS).

Records with an inconclusive call do not appear. The source made the active and inactive calls. Calls follow the shape of the dose curve; as a rule, active = well fitted curve in the direction sought with a large enough effect; inconclusive = small, poorly fitted or top-dose-only effect, or another doubt; inactive = no such curve, though single readings can be large; an effect the other way counts as inactive or inconclusive.

A short description of test [1]: Quantitative High-Throughput drug screen in 47 multiple myeloma cell lines against the NCATS MIPE library collection: MMM1_PLB cell viability assay (AID 1918976). Also: nearly all actives have a fitted effect of over 35% in size. The procedure, abridged:
(§1)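 ATP-based luminescence (CellTiter-Glo, 5 min RT incubation) quantified surviving cells following two days' treatment with MIPE 4.0 agents at 37 °C, 5% CO2.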

The nature of test [2]: Quantitative High-Throughput drug screen in 47 multiple myeloma cell lines against the NCATS MIPE library collection: NCIH929_DSMZ cell viability assay (AID 1918978). Also: nearly all actives have a fitted effect of over 35% in size. The procedure, abridged:
as §1

The nature of test [3]: Quantitative High-Throughput drug screen in 47 multiple myeloma cell lines against the NCATS MIPE library collection: OCIMY1_PLB cell viability assay (AID 1918979). Also: nearly all actives have a fitted effect of over 35% in size. As to viability: series mostly up to about 46 µM. Summed up:
as §1

Test [4] can be described thus: Quantitative High-Throughput drug screen in 47 multiple myeloma cell lines against the NCATS MIPE library collection: MM1S_ATCC cell viability assay (AID 1918980). Also: nearly all actives have a fitted effect of over 45% in size. The procedure, abridged:
as §1

Test [5] can be described thus: Quantitative High-Throughput drug screen in 47 multiple myeloma cell lines against the NCATS MIPE library collection: MM1R_ATCC cell viability assay (AID 1918981). Also: nearly all actives have a fitted effect of over 35% in size. Summed up: as §1
The nature of test [6]: Quantitative High-Throughput drug screen in 47 multiple myeloma cell lines against the NCATS MIPE library collection: LP1_DSMZ cell viability assay (AID 1918982). Also: nearly all actives have a fitted effect of over 35% in size. The procedure, abridged: as §1
Test [7] in a line: Quantitative High-Throughput drug screen in 47 multiple myeloma cell lines against the NCATS MIPE library collection: KMS28PE_JCRB cell viability assay (AID 1918983). Also: nearly all actives have a fitted effect of over 35% in size. Summed up:
as §1

The nature of test [8]: Quantitative High-Throughput drug screen in 47 multiple myeloma cell lines against the NCATS MIPE library collection: L363_DSMZ cell viability assay (AID 1918984). Also: nearly all actives have a fitted effect of over 40% in size. The procedure, abridged:
as §1

Test [9] in a line: Quantitative High-Throughput drug screen in 47 multiple myeloma cell lines against the NCATS MIPE library collection: MOLP8_DSMZ cell viability assay (AID 1918977). Also: nearly all actives have a fitted effect of over 45% in size. Summed up: as §1
The nature of test [10]: Quantitative High-Throughput drug screen in 47 multiple myeloma cell lines against the NCATS MIPE library collection: KMS34_JCRB cell viability assay (AID 1918985). Also: nearly all actives have a fitted effect of over 40% in size. The procedure, abridged: as §1
Potency is read from the fitted curve at half-maximal effect.

Turning to `CNC1CCC(N(Cc2cccc(-c3ccncc3)c2)C(=O)c2sc3c(F)ccc(F)c3c2Cl)CC1` (stereo not drawn), the Potency was 26.4 µM (active) in test [1]; 4.69 µM (active) in test [2]; 23.5 µM (active) in test [3]; 14.8 µM (active) in test [4]; 18.7 µM (active) in [5]; 23.5 µM (active) in test [6]. Also, the Potency in test [7] is 16.6 µM (active); in [8] it was 11.8 µM (active).
As for `O=C1C[C@@H](c2ccc(O)cc2)Oc2cc(O)cc(O)c21`, the values for the Potency in [1] and in test [4] were 1.48 µM (active) and 10.5 µM (active), respectively. The Potency entry in test [2], in [3], in test [5] and in test [6] was “inactive” throughout.
For the compound `Cc1c(NC(=O)c2ccc(C(C)(C)C)cc2)cccc1-c1cn(C)c(=O)c(Nc2ccc(C(=O)N3CCOCC3)cc2)n1`, the Potency in test [1] is 26.4 µM (active); in test [2] it was 20.9 µM (active); in [4], 20.9 µM (active); in test [5], 20.9 µM (active); in test [7], 23.5 µM (active). In addition, the Potency result in test [9] was “inactive”.
In the case of `O=C(O)C=Cc1ccc(O)c(O)c1`, the Potency in test [1] is 7.43 µM (active); in test [9] it was 20.9 µM (active); in [3], 10.5 µM (active); in [4], 9.35 µM (active); in test [5], 23.5 µM (active); in test [8] it was 16.6 µM (active).
`Cc1[nH]c(C=C2C(=O)Nc3ccc(S(=O)(=O)Cc4c(Cl)cccc4Cl)cc32)c(C)c1C(=O)N1CCC[C@H]1CN1CCCC1`: the Potency in [1] is 23.5 µM (active); in [2] it was 8.33 µM (active); in [3] it was 26.4 µM (active); in [5] it was 20.9 µM (active); in test [6] it was 23.5 µM (active); in [7], 20.9 µM (active). The Potency in [8] was 2.35 µM (active); in test [10] it was 20.9 µM (active).
As to `NS(=O)(=O)c1cccc2c1C(=O)c1cccc(O)c1C2=O`, the Potency is 0.264 µM (active) in [1]; 0.264 µM (active) in test [2]; 10.5 µM (active) in test [4]; 0.526 µM (active) in test [5]; 0.743 µM (active) in test [6]; 1.18 µM (active) in [7]. Also, the Potency in [8] is 0.166 µM (active).
Turning to `O=C(Nc1cc(Cl)cc2c1[nH]c1cnccc12)c1cccnc1`, the Potency in [1] was 11.8 µM (active); in test [2], 1.87 µM (active); in test [4] it was 11.8 µM (active); in test [5] it was 1.87 µM (active); in [7] it was 16.6 µM (active). Moreover, the Potency entry in test [3] and in test [6] was “inactive” in each case.
As to `COc1cc(Nc2ncc(F)c(Nc3ccc4c(n3)NC(=O)C(C)(C)O4)n2)cc(OC)c1OC`, the Potency in test [1] was 1.48 µM (active); in test [9], 7.43 µM (active); in [2] it was 1.18 µM (active); in test [3] it was 1.66 µM (active); in [5], 6.62 µM (active); in test [10] it was 4.69 µM (active). Besides, the Potency result in test [4] was “inactive”.
Regarding `CC1(C)CCC(CN2CCN(c3ccc(C(=O)NS(=O)(=O)c4ccc(NCC5CCOCC5)c([N+](=O)[O-])c4)c(Oc4cnc5[nH]ccc5c4)c3)CC2)=C(c2ccc(Cl)cc2)C1`, the Potency in test [1] was 0.166 µM (active); in test [9] it was 18.7 µM (active); in test [2], 23.5 µM (active); in [3] it was 10.5 µM (active); in test [4], 23.5 µM (active); in test [5], 14.8 µM (active). For the same compound, the Potency is 18.7 µM (active) in test [6], 16.6 µM (active) in test [7] and 16.6 µM (active) in test [10].
Take `O=C(CCN1CCN(C(=O)OCc2cc(Cl)cc(Cl)c2)CC1)c1ccc2[nH]c(=O)oc2c1`: the figures for the Potency in [1], in test [4] and in test [5] were 10.5 µM (active), 13.2 µM (active) and 18.7 µM (active), respectively. Further, the Potency result in [2], in [3], in [7] and in [10] was “inactive” in each case.
Regarding `Cc1cnc(C(=O)O)c[n+]1[O-]`, the Potency was 3.32 µM (active) in [1] and 4.18 µM (active) in [10]. Also, the Potency entry in test [2], in test [3], in test [5], in test [6] and in test [8] was “inactive” each time.
As to `CC(C)(Cc1ccc2ccccc2c1)NC[C@@H](O)COc1cccc(Cl)c1C#N`, the Potency result in [2], in test [3], in test [6] and in [7] was “inactive” each time. The Potency in test [4] is 16.6 µM (active).
On to `CS(=O)c1ccc(-c2nc(-c3ccc(F)cc3)c(-c3ccncc3)[nH]2)cc1` (stereo not drawn), for which the Potency in [2] is 5.4 µM (active); in test [4], 38.2 µM (active); in test [8], 24.1 µM (active). For the same compound, the Potency result in [3] and in [7] was “inactive” each time.
Regarding `CC(C)C(=O)Oc1ccc(CO)cc1[C@H](CCN(C(C)C)C(C)C)c1ccccc1`, the Potency entry in test [2], in test [3], in [4], in [5] and in test [6] was “inactive” each time. In addition, in test [10], the Potency was 18.7 µM (active).
For the compound `COc1cc2ncnc(-n3nc(-c4ccccn4)nc3N)c2cc1OC`, the Potency in test [2] is 4.18 µM (active); in test [4], 20.9 µM (active); in test [5] it was 18.7 µM (active); in test [8], 0.662 µM (active). Also, the Potency result in [3] and in test [6] was “inactive” throughout.
As to `CO[C@H]1C=CO[C@@]2(C)Oc3c(C)c(O)c4c(O)c(c5c(c4c3C2=O)NC2(CCN(CC(C)C)CC2)N=5)=NC(=O)C(C)=CC=C[C@H](C)[C@H](O)[C@@H](C)[C@@H](O)[C@@H](C)[C@H](OC(C)=O)[C@H]1C`, the Potency entry in test [2], in test [3] and in [8] was “inactive” in each case. Also, in [5], the Potency is 10.5 µM (active).
As for `C[N+]1(C)[C@@H]2CC(OC(=O)[C@H](CO)c3ccccc3)C[C@H]1[C@H]1O[C@@H]12` (stereo partly drawn), the Potency result in [2], in test [3], in test [5], in test [6], in test [7] and in test [8] was “inactive” each time.
`Cn1c(N2CCCCS2(=O)=O)nc(C(=O)NCc2ccc(F)cc2)c(O)c1=O`: the Potency entry in test [2], in test [3], in [4], in [5], in test [6] and in test [7] was “inactive” in each case. The Potency entry in test [10] is “inactive”.
In the case of `NC(=O)c1ccc2nc(-c3ccc(Oc4ccc(Cl)cc4)cc3)[nH]c2c1`, the Potency in [2] is 0.0235 µM (active).
